High-throughput results from PubChem BioAssay.
Only some compounds are listed: those with a hit (about 6.3% of all), similar ones and a draw of the others.
Spn MK inh: inhibitors of Streptococcus pneumoniae mevalonate kinase; purified MK, PK/LDH-coupled NADH absorbance 340 nm; inhibition, % at 10 µM; 65,000 compounds, 0.48% hits;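 active = ranked among the strongest by inhibition in the single 10 µM screen, a fixed top-ranked set picked for dose follow-up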
NADH enzymes: blocks coupling enzymes of NAD/NADH assays; coupled PK/LDH NADH assays, four targets; IC50, µM (series often up to 10 µM); 65,000 compounds, 0.02% hits; AID 774;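 active = single-dose screening hits from any of four coupled enzyme assays that gave an IC50 when retested across doses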;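 note: the DPM-DC format reads NADH fluorescence rather than 340 nm absorbance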
Abs 340nm: compound absorbs light at 340 nm; compound absorbance at 340 nm, fold over control; fold change at 10 µM; 65,000 tested, under 10 active; AID 708;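 active = at 10 µM dose, initial 340 nm absorbance at least 2 fold that of control wells; inactive = change under 2 fold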;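 note: initial absorbance extrapolated from kinetic A340 decline of NADH oxidation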
Spn PMK inh: inhibitors of Streptococcus pneumoniae phosphomevalonate kinase | purified PMK, PK/LDH-coupled NADH absorbance 340 nm | inhibition, % at 10 µM | 65,000 compounds, 0.49% hits;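 active = top-ranked compounds by inhibition in the single 10 µM screen, taking a fixed number of the strongest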
Fluor 339 460: intrinsic fluorescence of library compounds, ex339/em460 – biochemical, MLSMR library, data from DPM-DC assay, artefact control, profiling panel. compound autofluorescence, ex339/em460 nm, NADH buffer; stronger effect = higher value; 1 = no-compound wells, NADH background. fluorescence fold increase at 10 µM. 65,000 compounds, 5.5% hits;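 active = at 10 µM, mean starting fluorescence two-fold or more over control wells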;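 note: signal is the first read of a kinetic run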
DPM-DC inhibit: blocks S. pneumoniae diphosphomevalonate decarboxylase; purified DPM-DC, PK/LDH coupled NADH fluorescence; calls only at 10 µM; 65,000 compounds, 0.49% hits; AID 556;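 active = the 320 compounds with the highest percent inhibition in the single-dose primary screen, excluding strongly autofluorescent ones, cut at about 32% in these data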;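 note: kinetic rate of NADH fluorescence loss reporting ADP formed by the decarboxylase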
A number is an active result; 0 = inactive; - = no result shown; + = active, no number; [ ] = dose if it differs, or a comment.

SMILES | Spn MK inh | NADH enzymes | Abs 340nm | Spn PMK inh | Fluor 339 460 | DPM-DC inhibit
Cc1ccccc1NC(=O)Cc1nc(CSc2nnc(C3CCCCC3)n2N)cs1 | 0 | 0 | 0 | 0 | 0 | 0
COc1ccc(-c2nn3c(-c4ccccn4)nnc3s2)cc1OC | 0 | 0 | 0 | 0 | 0 | +
OCCCc1nc2n(n1)C(c1ccccc1)C=C(c1ccc(F)cc1)N2 (stereo not given) | 0 | 0 | 0 | 0 | 2 | 0
CN(c1nc2c(c(=O)n(C)c(=O)n2C)n1CC(=O)c1ccccc1)C1CCCCC1 | 0 | 0 | 0 | 0 | 0 | 0
CCOC(=O)c1[nH]c2ccc(OC)cc2c1NC(=O)C(C)N1CCSCC1 (stereo not given) | 0 | 0 | 0 | 0 | 3.84 | -
Cc1cc(=O)[nH]c2ccccc12 | 0 | 0 | 0 | 0 | 0 | +
C=CCNc1oc(-c2cccc3ccccc23)nc1C#N | 0 | 0 | 0 | 0 | 2.9 | -
CCOC(=O)c1cnn(-c2cc(C)nc3c(-c4ccccc4)cnn23)c1N | 0 | 0 | 0 | 0 | 0 | 0
Cn1c(Cn2c(=O)sc3ccccc32)nnc1SCC(=O)Nc1ccc2c(c1)OCO2 | 0 | 0 | 0 | 0 | 0 | 0
CC1(C)CCCN(C(=O)c2coc(=O)c(Br)c2)C1 | 0 | 0 | 0 | 0 | 3.7 | -
CCN(CC)c1ccc(/C=N/n2nnnc2N)c(O)c1 | 0 | 0 | 0 | 0 | 0 | 0
O=C(CCC(=O)Nc1ccc(Oc2ccccc2)cc1)NCCO | 0 | 0 | 0 | 0 | 0 | 0
c1ccc(CNn2nnnc2-c2ccccc2)cc1 | 0 | 0 | 0 | 0 | 0 | 0
CC(=O)c1cccc(N(C(=O)c2ccco2)C(C(=O)NC2CCCC2)c2ccncc2)c1 (stereo not given) | 0 | 0 | 0 | 0 | 0 | 0
COCCCNC(=O)c1ccc2nc3ccccc3c(=O)n2c1 | 0 | 0 | 0 | 0 | 4.9 | -
Cc1cc2c(cc1C)NC(c1cccnc1)C1=C(CC(C)(C)CC1=O)N2 (stereo not given) | 0 | 0 | 0 | 0 | 0 | 0
COc1ccc(S(=O)(=O)N2CCCC2C(=O)Nc2nnc(-c3cccnc3)s2)cc1 (stereo not given) | 0 | 0 | 0 | 0 | 0 | 0
CCOC(=O)CC1C(=O)NCCN1C(=O)c1cc2c(=O)n3cccc(C)c3nc2s1 (stereo not given) | 0 | 0 | 0 | 0 | 2.1 | -
c1coc(-c2nnc(-c3cccs3)o2)c1 | 0 | 0 | 0 | 0 | 3.4 | -
O=C(NCc1ccco1)c1cc2nc(-c3cccs3)cc(C(F)(F)F)n2n1 | 0 | 0 | 0 | 0 | 2.1 | -
CCOC(=O)c1cccc(NC(=O)N[C@@H](C)C(=O)OC)c1 | 0 | 0 | 0 | 0 | 0 | 0
COc1ccccc1CNC(=O)c1cc2c(=O)n(C)c3ccccc3c2n1C | 0 | 0 | 0 | 0 | 0 | 0
COc1ccc2cc(CN(C(=O)Nc3ccccc3OC)C3CCCC3)c(=O)[nH]c2c1 | 0 | 0 | 0 | 0 | 0 | 0
COC(=O)c1sc2ccccc2c1C(=O)OC | 0 | 0 | 0 | 0 | 0 | 0
COC(=O)c1ccc(-c2sc3nc(N4CCOCC4)c4c(c3c2N)CCCC4)o1 | 0 | 0 | 0 | 0 | 2.5 | -
SMILES | Spn MK inh | NADH enzymes | Abs 340nm | Spn PMK inh | Fluor 339 460 | DPM-DC inhibit
COC(=O)CSc1nc2cc(OC)ccc2cc1C#N | 0 | 0 | 0 | 0 | 2.27 | 0
Nc1c(C(=O)NC2CC2)c2nc3ccccc3nc2n1-c1ccc2c(c1)OCO2 | 0 | 0 | 0 | 0 | 3.24 | -
CCn1c2ccccc2c2cc(N)ccc21 | 0 | 0 | 0 | 0 | 2.9 | -
Oc1ccc(-c2nc3ncccn3c2Nc2ccc3c(c2)OCCO3)cc1 | 0 | 0 | 0 | 0 | 0 | 0
Cc1ccc(C2NC(=O)c3c(sc4c3CCN(C)C4)N2)s1 (stereo not given) | 0 | 0 | 0 | 0 | 2.3 | 0
N#Cc1nc(-c2ccco2)oc1N1CCOCC1 | 0 | 0 | 0 | 0 | 3.92 | -
Cc1nc2c(c(=O)n1CC1CCCO1)c1nc3ccccc3nc1n2CCC(C)C (stereo not given) | 0 | 0 | 0 | 0 | 2.3 | -
O=C(O)CCc1ccc(-c2ccc(Cl)cc2)n1CC(=O)O | 0 | 0 | 0 | 0 | 0 | 0
O=C(c1cccs1)c1ccc(-c2cccs2)s1 | 0 | 0 | 0 | 0 | 2.4 | 0
CC(C)(C)NS(=O)(=O)c1ccc(NS(=O)(=O)c2ccc(F)cc2)cc1 | 0 | 0 | 0 | 26 | 0 | 0
CCOC(=O)c1cc2c(=O)n3ccccc3nc2n(Cc2ccccc2Cl)c1=N | 0 | 0 | 0 | 0 | 2.3 | -
COc1ccc2[nH]c(=O)c(CN(CCO)S(=O)(=O)c3ccc4c(c3)OCCO4)cc2c1 | 0 | 0 | 0 | 0 | 2.1 | 0
Cc1cccn2c(=O)c3cc(C#N)c(=N)n(Cc4cccnc4)c3nc12 | 0 | 0 | 0 | 0 | 0 | 0
CC(NC(=O)Nc1ccc(O)cc1)(C(F)(F)F)C(F)(F)F | 0 | 0 | 0 | 0 | 0 | 0
COC(=O)C(C)Oc1ccc2c3c(c(=O)oc2c1)CCCCC3 (stereo not given) | 0 | 0 | 0 | 0 | 3 | -
Cc1ccc(C)c(-n2c(CNc3ccc(F)cc3)nnc2SCC(N)=O)c1 | 0 | 0 | 0 | 0 | 0 | 0
COc1ccc(-c2cc(C(F)(F)F)nc(S(=O)(=O)CCC(=O)N3CCOCC3)n2)cc1 | 0 | 0 | 0 | 0 | 2.78 | 0
Cc1noc(C)c1C(=O)OCC(=O)c1cc(C)n(Cc2ccccc2Cl)c1C | 0 | 0 | 0 | 0 | 0 | 0
OCC1CCCN(Cc2ccc(-c3ccccc3)cc2)C1 (stereo not given) | 41.0 | 0 | 0 | 0 | 0 | 0
Cc1cc(C(F)(F)F)n2ncc(C(=O)O)c2n1 | 0 | 0 | 0 | 0 | 0 | 0
Cc1c(NC(=O)CCCCCN2C(=O)C3C4C=CC(C4)C3C2=O)c(=O)n(-c2ccccc2)n1C (stereo not given) | 0 | 0 | 0 | 0 | 0 | 0
O=C(CSc1nc2c(c(=O)[nH]1)CCCC2)Nc1ccc(Cl)cc1F | 0 | 0 | 0 | 0 | 0 | 0
COc1ccc(OC(C)=O)c(C2c3cc(OC)c(OC)cc3CCN2C(C)=O)c1 (stereo not given) | 0 | 0 | 0 | 0 | 0 | 0
COc1ccccc1NC(=O)c1sc2nc(-c3ccco3)ccc2c1N | 0 | 0 | 0 | 0 | 3.83 | -
O=C(Nc1nnc(-c2ccc3c(c2)OCCO3)o1)c1ccc(Cc2ccccc2)cc1 | 0 | 0 | 0 | 0 | 2.11 | -
SMILES | Spn MK inh | NADH enzymes | Abs 340nm | Spn PMK inh | Fluor 339 460 | DPM-DC inhibit
COc1cc2nc(N3CCN(C(=O)c4ccco4)CC3)nc(N)c2cc1OC | 0 | 0 | 0 | 0 | 2.47 | 0
CCOc1ccc(-c2nnc(-c3snc(-c4ccc(F)cc4)c3N=CN(C)C)o2)cc1 | 0 | 0 | 0 | 0 | 3.77 | -
NC(=O)c1nsc(C(=O)N(CC(=O)NCc2ccc3c(c2)OCO3)C2CCCC2)c1N | 0 | 0 | 0 | - | 2.15 | 0
O=C(NC1CCCC1)c1cnn2c(C(F)(F)F)cc(-c3ccc4c(c3)OCO4)nc12 | 0 | 0 | 0 | 0 | 2.1 | 0
CCCCn1c2nc3ccccc3nc2c2c(=O)n(C(C)CC)cnc21 (stereo not given) | 0 | 0 | 0 | 0 | 2.1 | -
C=CCn1c(=O)n(CCOC)c(=O)c2sc3ccccc3c21 | 0 | 0 | 0 | 0 | 2.4 | -
CCC(CC)c1nc(NCCC(=O)O)c2ccccc2n1 | 0 | 0 | 0 | 0 | 0 | 0
CCn1nc(NC(=O)c2ccccn2)c2cc3cc(C)ccc3nc21 | 0 | 0 | 0 | 0 | 3.01 | 0
NC(=O)CSc1nnc(C2CC2)n1Cc1ccccc1 | 0 | 0 | 0 | 0 | 0 | 0
Cc1onc(-c2ccccc2)c1C(=O)Nc1nnc(COc2ccc(Cl)cc2)s1 | 0 | 0 | 0 | 0 | 0 | 0
